Compounds with a hit are over-represented: about 1.8% of the library has one in this group of screens.
TRPML1 ag: agonists of human TRPML1 channel; activation, % (no concentration beside the values); TRPML1-expressing cells, Ca2+ dye fluorescence, FDSS; AID 624414; 0.12% of 410,000 active; Q9GZU1; in the data active = activation above about 50%; inconclusive = mostly about 30% to 49%
Target sequence (Q9GZU1 whole entry, looked up): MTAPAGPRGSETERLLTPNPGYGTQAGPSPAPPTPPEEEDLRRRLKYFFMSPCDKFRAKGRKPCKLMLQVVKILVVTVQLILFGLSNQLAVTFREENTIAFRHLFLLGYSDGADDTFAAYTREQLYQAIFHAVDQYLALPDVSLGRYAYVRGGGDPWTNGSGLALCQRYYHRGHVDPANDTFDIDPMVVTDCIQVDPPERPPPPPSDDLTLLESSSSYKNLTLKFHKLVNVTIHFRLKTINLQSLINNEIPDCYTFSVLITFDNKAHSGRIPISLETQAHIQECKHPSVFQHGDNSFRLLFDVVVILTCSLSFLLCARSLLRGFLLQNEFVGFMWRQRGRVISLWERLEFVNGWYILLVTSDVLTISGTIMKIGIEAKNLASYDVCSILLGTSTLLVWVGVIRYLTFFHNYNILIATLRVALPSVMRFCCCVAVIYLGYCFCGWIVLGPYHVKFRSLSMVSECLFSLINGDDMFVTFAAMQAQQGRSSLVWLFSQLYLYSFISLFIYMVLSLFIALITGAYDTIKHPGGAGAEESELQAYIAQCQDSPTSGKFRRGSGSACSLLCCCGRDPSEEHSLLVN
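Agonist activity was taken from a 110 s kinetic Ca2+ dye read on the FDSS after pinning compounds onto TRPML1-DL cells. The cells were seeded at 1,500/well with Tet inducer, incubated about 16 h, then dye-loaded at room temperature.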
GLP-1R inv ag: inverse agonists of human GLP-1 receptor; P43220; HEK293 GLP-1R CRE-luciferase, luminescence, 24 h; GLP-1R form is constitutively active; Potency, µM (top dose mostly 38.3 µM), hits mostly inhibitors; 1.6% of 410,000 active; also: nearly all actives have a fitted effect of over 55% in size
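Assay principle: reduced luminescence from a cAMP-responsive reporter in HEK293 cells co-expressing a constitutively active GLP-1R. Conditions: 24 hr compound incubation, 37 deg C, 5% CO2.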
HEK293 tox: cytotoxic in the GLP-1 receptor inverse agonist counter-screen; HEK293 cAMP-luciferase reporter cells, luminescence, 24 h; Potency, µM (series often up to 38.3 µM), usual class: inhibitors; 0.13% of 410,000 active;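 also: loss of luciferase light is scored as toxicity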
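Compound-treated cells are incubated 24 hr at 37 deg C under 5% CO2 after a 12 hour attachment period, then luciferase detection reagent is added and luminescence is measured following 12 min at room temperature; lowered signal indicates toxicity.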
TRPML1 inh: blocks the human TRPML1 channel | Q9GZU1 | AID 624415 | 0.02% of 390,000 active | activity change, negative = inhibition, % (test concentration not listed) | TRPML1-inducible cells, Ca2+ dye fluorescence, FDSS; active compounds read low; inhibition of EC80 agonist-evoked calcium signal; in the data active = activity change below about -50%; inconclusive = between about -30% and that limit;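 also: stimulus is agonist 54-4 at its EC80 concentration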
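Tet-induced TRPML1-DL cells loaded with Ca8 no-wash calcium dye were read kinetically on FDSS. Compound addition was followed by EC80 agonist 54-4 (4 uM final); inhibition was read over 110 s.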
GLP-1R agonist: agonists of human GLP-1 receptor; AID 624172; Potency, µM (top dose mostly 45.6 µM), actives largely listed as activators; 0.007% of 380,000 active; HEK293 GLP-1R CRE-luciferase, luminescence, 4-6 h; cells express a hypersensitive GLP-1R form
Of the large screens only hits and unclear results are named; the others gave an inactive call. Unless noted, calls follow the shape of the dose curve; as a rule, active = well fitted curve in the direction sought with a large enough effect; inconclusive = small, poorly fitted or top-dose-only effect, or another doubt; inactive = no such curve, though single readings can be large; an effect the other way counts as inactive or inconclusive.

O=C(Oc1c(Cl)cc(Cl)c2ccccc12)N1CCCCC1	TRPML1 ag 68, GLP-1R inv ag inconclusive
O=C(CCl)NCc1cc(-c2ccc(Cl)cc2)no1	GLP-1R inv ag inconclusive, HEK293 tox inconclusive
CCN(CC)S(=O)(=O)c1ccc(C)c(NCC(=O)Nc2ccc(C#N)c(Cl)c2)c1	GLP-1R inv ag 5.6µM
CC(C)(O)C(=O)Nc1ccc([N+](=O)[O-])c(C(F)(F)F)c1	none
O=C1CC(NC(=O)C(F)(F)F)=NN1c1ccccc1	GLP-1R inv ag 2.5µM, HEK293 tox inconclusive
CCCCCCn1c(=O)[nH]c2nc3cc(N)c(C)cc3nc2c1=O	TRPML1 ag 69.8
CN1CCN(c2ccccc2NC(=O)c2ccc(N3CCCC3)c([N+](=O)[O-])c2)CC1	GLP-1R inv ag inconclusive, HEK293 tox inconclusive
Cc1cc(Nc2cccc(C(F)(F)F)c2)nc2ccc(NC(=O)c3cccnc3)cc12	GLP-1R inv ag 4µM, HEK293 tox inconclusive (no result: GLP-1R agonist)
CCN(CC)C(=O)c1ccc(NC(=O)c2cccc(C(F)(F)F)c2)cc1	GLP-1R inv ag inconclusive
COc1cccc(C2CC3C(=O)C=CC2N3Cc2ccccc2)c1 (stereo unspecified)	GLP-1R inv ag inconclusive
C[C@@H]1CN([C@@H](C)CO)S(=O)(=O)c2ccc(Br)cc2O[C@H]1CN(C)C(=O)Nc1ccc(C(F)(F)F)cc1	GLP-1R inv ag 7.94µM
CC(C)[C@@]1(NC(=O)[C@H]2C[C@H]3c4cccc5[nH]cc(c45)C[C@@H]3N(C)C2)O[C@]2(O)[C@H]3CCCN3C(=O)CN2C1=O (tested in a mixture with another compound)	none (no result: TRPML1 ag, GLP-1R inv ag, HEK293 tox, TRPML1 inh)
Cc1ccc(NC(=O)C2CCCN2S(=O)(=O)c2ccc3nc(-c4ccccc4)[nH]c3c2)cc1F (stereo unspecified)	GLP-1R inv ag inconclusive, HEK293 tox inconclusive (no result: GLP-1R agonist)
CCOc1cc(CNCCc2c[nH]c3ccccc23)cc(Cl)c1OC	GLP-1R inv ag 11.2µM, HEK293 tox inconclusive
COc1ccc(CNC(=O)Cn2c(SCC(=O)Nc3ccc(C)c(C)c3)nc3ccccc32)cc1	GLP-1R inv ag inconclusive (no result: GLP-1R agonist)
CC(C)CCOP(=O)(c1ccc(N(C)C)cc1)C(O)c1ccc(Cl)cc1Cl (stereo unspecified)	GLP-1R inv ag 6.31µM, HEK293 tox inconclusive
CS(=O)(=O)N(Cc1ccccc1)c1ccc(C(=O)Nc2ccc(Cl)cc2)cc1	GLP-1R inv ag inconclusive, HEK293 tox inconclusive (no result: GLP-1R agonist)
O=C(O)c1ccccc1Nc1ccc([N+](=O)[O-])c2nonc12	HEK293 tox inconclusive
CS(=O)(=O)c1ccc(C2=C(CNC(=O)c3ccc([N+](=O)[O-])cc3)[C@H]3CC[C@@H](C2)N3Cc2ccccc2)cc1	none
O=C(Nc1ccc(Cl)c(C(F)(F)F)c1)NC1CC2CCCC(C1)N2Cc1ccccc1 (stereo unspecified)	GLP-1R inv ag 2.51µM, HEK293 tox inconclusive
C[C@H]1[C@@H]2Cc3ccc(O)cc3[C@]1(C)CCN2C	none (no result: TRPML1 ag, GLP-1R inv ag, HEK293 tox, TRPML1 inh)
CCOC(=O)c1c(C=O)c2ccccc2n1Cc1ccccc1	GLP-1R inv ag 10µM (no result: TRPML1 ag, TRPML1 inh)
CCNC(C)Cc1ccc2c(c1)OCO2 (stereo unspecified)	none (no result: TRPML1 ag, GLP-1R inv ag, HEK293 tox, TRPML1 inh)
O=C1CC(c2cccnc2)=NN1c1ccccc1	none
CCN1CCN(c2ccc(NC(=O)c3ccc4c(c3)[nH]c(=O)n4Cc3ccc(OC)cc3)cc2)CC1	GLP-1R inv ag inconclusive, HEK293 tox inconclusive
Cc1ccccc1-n1c(/C=C/c2ccc(N(C)C)cc2)nc2ccccc2c1=O	TRPML1 ag inconclusive, GLP-1R inv ag 8.9µM (no result: GLP-1R agonist)
COC(=O)C1=C(C)N(Cc2ccccc2)C(=NCc2cccc(C(F)(F)F)c2)N[C@H]1c1cccc(F)c1	GLP-1R inv ag inconclusive, HEK293 tox 22.4µM
CCC(C)NCCOCCOc1ccc(Cl)c2ccccc12 (stereo unspecified)	GLP-1R inv ag 1.58µM, HEK293 tox inconclusive
COc1ccc(NC2=NCC(Cc3ccc(Br)cc3)S2)cc1 (stereo unspecified)	GLP-1R inv ag inconclusive, HEK293 tox inconclusive
CN(C)C(Cc1ccccc1)C(=O)c1c[nH]c2ccccc12 (stereo unspecified)	GLP-1R inv ag 12.6µM
Cc1ccc2nc(-c3ccccc3)cc(C(=O)N3CCN(c4ccccc4O)CC3)c2c1	GLP-1R inv ag 10µM, HEK293 tox inconclusive
Cc1cccc(N(CC(=O)NCCSc2ccc(Cl)cc2)S(=O)(=O)c2ccccc2)c1C	GLP-1R inv ag 10µM (no result: GLP-1R agonist)
O=C(COc1ccc(Cl)cc1)N(c1ccc(Cl)cc1)C1CN2CCC1CC2 (stereo unspecified)	GLP-1R inv ag 8.9µM, HEK293 tox inconclusive
CC(=O)N1CCN(CC(=O)Nc2ccc(C#N)c(Cl)c2)CC1	none
Cc1ccccc1-n1c(C)nc2ccccc2c1=O	none
CCOC(=O)c1[nH]c2ccc(OC)cc2c1NC(=S)N1CCN(c2ccccc2OC)CC1	GLP-1R inv ag inconclusive, HEK293 tox inconclusive
Cc1cccc(NC(=O)Oc2ccc(Cl)c3cccnc23)c1	GLP-1R inv ag 10µM, HEK293 tox inconclusive
Cn1c(O)c(/C=N/Nc2ccccc2)c(=O)n(C)c1=O	GLP-1R inv ag 10µM, HEK293 tox inconclusive
CCN1CCN(c2ncc(C(=O)Nc3cc(Cl)ccc3OC)c3ccccc23)CC1	GLP-1R inv ag 1.78µM, HEK293 tox inconclusive
C=CCN(C(=O)C1CC(=O)N(C2CCCC2)C1)c1nc(-c2ccc(S(C)(=O)=O)cc2)cs1 (stereo unspecified)	GLP-1R inv ag inconclusive, HEK293 tox inconclusive
FC(F)Oc1ccc(NC(=S)NNc2ccnc3cc(Cl)ccc23)cc1	GLP-1R inv ag inconclusive, HEK293 tox inconclusive
CC(=O)c1ccccc1OCC(O)CN1CCN(CCN2C(=O)c3cccc4cccc(c34)C2=O)CC1 (stereo unspecified)	GLP-1R inv ag inconclusive, HEK293 tox 11µM
CCc1ccc(-c2nc(CN3CCCC(C(=O)N4CCN(c5cc(Cl)ccc5C)CC4)C3)c(C)o2)cc1 (stereo unspecified)	GLP-1R inv ag 4.5µM, HEK293 tox inconclusive (no result: GLP-1R agonist)
O=C1c2cccc3c(N4CCCCC4)ccc(c23)C(=O)N1c1cccc(O)c1	TRPML1 ag 88
CCN1/C(=C/C=C/C2=[N+](CC)c3ccccc3C2(C)C)C(C)(C)c2ccccc21	TRPML1 ag 76, GLP-1R inv ag inconclusive, HEK293 tox inconclusive
O=C(CN1c2ccccc2Sc2ccccc21)NNC(=O)Nc1ccc(Cl)cc1	GLP-1R inv ag 1.4µM, HEK293 tox inconclusive
COc1cc2c(cc1OC)CN(c1ccc([N+](=O)[O-])c(C(F)(F)F)c1)CC2	GLP-1R inv ag 7.9µM, HEK293 tox 10µM
CS(=O)(=O)c1ccc(C2=C(CNC(=O)c3ccncc3)[C@H]3CC[C@@H](C2)N3CCOc2ccccc2)cc1	none (no result: TRPML1 ag, TRPML1 inh)
CCOC(=O)c1cccc(NC(=O)c2cnc(N3CCCCC3)c3ccccc23)c1	GLP-1R inv ag inconclusive (no result: GLP-1R agonist)

Source: PubChem BioAssay
